# Assay results reported in the supplement of paper PMC6555819.
# What was measured:
# Test in all cases: PBM binding z-score (relative to random genomic background probes); higher = stronger binding; sequences stand for … in GC…GCGATTGACAGCGTAGAATGAAGG
# [1] = system: FXR:RXRa (NR concentration 270 nM, RXRa partner concentration 90 nM)
# Summary of the method: (§1)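 For binding z-scores, the reference was random background probes on custom Agilent 4×180K protein-binding microarrays. These arrays were incubated 1 h with ligand-free nuclear receptor dimers in PBS pH 7.4, 2% milk, 0.02% Triton X-100, 1 mM DTT, 0.2 mg/mL BSA and 0.4 mg/ml salmon testes DNA. Fluorescence was scanned after antibody detection of each partner (one per run) and regression-normalized.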
# [2] = system: LXRa:RXRa (NR concentration 270 nM, RXRa partner concentration 90 nM)
# Summary of the method: as §1
# [3] = system: LXRa homodimer (NR concentration 270 nM)
# Summary of the method: as §1
# [4] = system: LXRb:RXRa (NR concentration 270 nM, RXRa partner concentration 90 nM)
# Summary of the method: as §1
# [5] = system: LXRb homodimer (NR concentration 270 nM)
# Summary of the method: as §1
# [6] = system: PPARa:RXRa (NR concentration 270 nM, RXRa partner concentration 90 nM)
# Summary of the method: as §1
# [7] = system: PPARg:RXRa (NR concentration 180 nM, RXRa partner concentration 90 nM)
# Summary of the method: as §1
# [8] = system: PPARg:RXRa 270nM:90nM, anti-RXR (NR concentration 270 nM, RXRa partner concentration 90 nM)
# Summary of the method: as §1
# [9] = system: PPARg:RXRa 30nM:10nM, anti-RXR (NR concentration 30 nM, RXRa partner concentration 10 nM)
# Summary of the method: as §1
# [10] = system: PPARg:RXRa 90nM:30nM, anti-RXR (NR concentration 90 nM, RXRa partner concentration 30 nM)
# Summary of the method: as §1
# [11] = system: PPARg:RXRa DBDmut IVT, anti-RXR (DBD mutation: RXRa K156A/R161A, NR concentration 270 nM, RXRa partner concentration 90 nM)
# Summary of the method: as §1
# [12] = system: PPARg:RXRa IVT, anti-PPARg (NR concentration 270 nM, RXRa partner concentration 90 nM)
# Summary of the method: as §1
# [13] = system: PPARg DBDmut:RXRa IVT, anti-PPARg (DBD mutation: PPARg1 K132A/R137A, NR concentration 270 nM, RXRa partner concentration 90 nM)
# Summary of the method: as §1
# [14] = system: PPARg DBDmut IVT, anti-PPARg (DBD mutation: PPARg1 K132A/R137A, NR concentration 270 nM)
# Summary of the method: as §1
# [15] = system: PPARg homodimer (NR concentration 180 nM)
# Summary of the method: as §1
# [16] = system: PXR:RXRa (NR concentration 270 nM, RXRa partner concentration 90 nM)
# Summary of the method: as §1
# [17] = system: PXR homodimer (NR concentration 270 nM)
# Summary of the method: as §1
# [18] = system: RARa:RXR (NR concentration 270 nM, RXRa partner concentration 90 nM)
# Summary of the method: as §1
# [19] = system: RARa homodimer (NR concentration 270 nM)
# Summary of the method: as §1
# [20] = system: RARb:RXRa (NR concentration 270 nM, RXRa partner concentration 90 nM)
# Summary of the method: as §1
Sequence,PBM binding z-score [1],PBM binding z-score [2],PBM binding z-score [3],PBM binding z-score [4],PBM binding z-score [5],PBM binding z-score [6],PBM binding z-score [7],PBM binding z-score [8],PBM binding z-score [9],PBM binding z-score [10],PBM binding z-score [11],PBM binding z-score [12],PBM binding z-score [13],PBM binding z-score [14],PBM binding z-score [15],PBM binding z-score [16],PBM binding z-score [17],PBM binding z-score [18],PBM binding z-score [19],PBM binding z-score [20]
ATCTGTAGGTTACATCCGGGTCATTCAGGCTATG,1.94,4.67,1.97,2.81,1.35,3.22,1.98,2.56,0.963,1.83,3.84,4.04,1.35,1.89,1.96,3.52,1.9,3.18,0.982,2.34
ATCGAAAGGTCGGGAGGTGAGTATACAGAAAGGC,2.88,2.4,0.589,2.36,0.968,3.64,2.22,2.42,0.864,1.44,0.224,1.47,2.2,1.16,1.74,2.12,0.567,2.81,1.38,3.48
GATACAGGGTCAAGGCCAGATTACGCGTATTGAT,7.02,4.53,0.129,4.07,0.268,5.77,5.99,5.29,2.36,4.09,2.74,4.03,2.24,1.3,3.72,4.43,0.645,5.48,1.59,4.65
CGAACTAGGTCATTGAAAGGACAGTGAATAGTAA,3.97,2.81,0.177,1.84,0.134,4.42,7.82,6.43,4.13,5.83,8.01,8.24,2.22,2.02,3.92,2.1,0.391,4.04,1.01,4.1
GCTTGTAGATCAAGGTTAAAAAAGACTAAGCTAA,0.221,1.35,-0.113,0.828,-0.501,1.84,1.19,2.38,0.522,1.79,1.05,1.23,0.281,0.272,0.282,0.574,-0.0589,1.15,0.0785,0.688
ATCGAAAAGTCGAGGTGAGTATAGAGAAAGGGAA,0.304,0.67,-0.216,-0.238,-0.0548,0.326,0.344,-0.139,0.203,-0.312,-0.205,0.704,1.25,-0.338,0.107,-0.235,0.048,0.0313,-0.268,0.639
CCTGCTAGGTCAATGGTCAGCTACAGCAGCTCGC,3.03,2.08,-0.0038,1.55,-0.217,2.98,4.03,5.1,2.52,4.92,4.55,3.95,-0.354,-0.419,1.53,1.04,-0.299,1.64,-0.404,3.58
CCAGACAGGTGAGCAGGTAACTCAGCCTCGATTA,-0.268,0.0871,-0.134,0.00402,-0.328,0.272,0.174,-0.00169,-0.644,-0.464,1.15,0.619,-0.93,-1.41,0.319,-0.31,0.22,-0.516,0.0182,0.568
ATCGAAAGGTCGAGGCGAGTATAGAGAAAGGGAA,3.71,3.01,-0.542,2.24,0.308,4.47,2.71,2.86,0.749,1.52,0.108,1.14,0.481,0.208,0.98,2.11,0.0659,2.71,0.203,3.86
TCTGGTAGATCAACAGGAGGTTAAGAAAGATCGA,0.3,1.04,0.187,0.782,-0.582,1.24,-0.00962,1.19,2.17,1.82,0.912,0.0177,0.166,-0.137,0.335,0.736,-0.172,1.06,-0.145,0.269
CCTTTCGGGTCACTCCAGGTTATAGCATCGGAGT,4.95,7.32,2.02,5.17,0.836,4.58,3.15,3.78,1.09,2.75,2.65,3.53,0.307,-0.494,2,4.94,0.803,3.73,0.474,4.01
TCATATAGGTAAAAGATGAAAGTCGGTGTGGTAA,0.736,1.17,-0.031,1.03,0.134,2.6,3.49,4.9,5.17,5.29,4,2.54,1.07,0.573,0.893,0.672,0.283,1.08,1.1,0.338
CAAACTAGGTCACCGGAAGGTCAAACTCCGCATG,6.33,6.34,6.11,5.67,1.82,6.19,9.8,7.8,6.23,7.86,8.32,8.83,5.1,4.65,8.25,6.17,2.46,7.35,2.71,5.14
TCTTGAAGATCAGCAGGTTAAGAAAGCTGGCCAA,0.211,0.582,-0.541,0.285,-0.955,0.856,-0.581,1.44,2.86,2.07,1.75,-0.514,-1.09,-0.481,-0.436,0.0848,-0.299,0.104,-0.00981,0.0583
ATCTCTAGGTAACAAGTTCAGGGAAAGAGAGGAC,1.08,1.19,0.665,1.09,1.23,1.97,1.74,2.3,1.06,1.99,3.5,3.06,1.15,2.01,1.61,1.74,1.82,1.32,1.58,1.69
ACTATAAGTTGAGACGAGGGCAACCGATAGGTTG,1.18,0.684,-0.161,0.115,-0.00417,0.691,1.01,0.487,0.313,0.578,0.251,0.388,0.373,-0.377,0.181,3.22,0.715,1.53,0.18,1.53
GCTCGGAGGACAAGGACAGAGCTTTGTCCGTAGA,-0.454,-0.825,-0.708,-0.936,-1.44,-0.604,-0.644,-0.934,-1.21,-1.04,-0.897,-0.505,-1.52,-0.297,-0.588,-0.527,-0.912,-0.421,-1.45,0.929
CCTACTGGGCCATTCAGGGGTCATTGATCATATG,3.39,3.59,3.43,4.16,-0.118,4.49,2.95,3.73,1.27,2.64,3.55,4.44,-0.679,-0.364,2.13,5.18,1.05,5.59,0.603,3.03
CCTATTAGTTGACCCTAAGGGCAACCGAAGCTCG,4.38,3.57,1.02,3.56,1.04,4.53,1.6,3.34,0.981,2.19,0.775,1.82,0.412,0.556,3.19,4.25,1.16,4.62,2.32,2.93
CCTAGCAGGCCAATCTGTGTCACTCAAGGCTTGA,-0.0282,-0.198,-0.502,-0.335,-0.193,0.394,-0.0496,-0.118,-0.619,-0.304,2.87,2.13,-1.03,-1.32,-0.244,-0.438,-0.358,-0.217,-0.52,0.211
GCTGCTAGGTCAGGTTGGTCAGCTAGCGGGTACG,1.15,0.736,-0.0466,0.193,-0.466,1.36,-0.0149,0.792,-0.603,0.329,2.9,1.88,-0.638,-1.03,0.481,0.0467,-1.01,0.604,-0.467,3.38
ACAGACAGGTGAGTGGAGGTAACTCAGCTGGACG,0.578,0.206,-0.47,-0.13,-0.275,0.431,0.557,-0.0456,-0.0591,0.000165,0.56,1.09,-0.327,-0.467,0.425,0.121,-0.151,0.729,-0.053,0.617
CCTAGCAGGCCAGTGTCACTCAAGCATTTCGCTT,-0.361,-0.253,-0.614,-0.187,-0.597,-0.0659,-0.338,-0.0615,-0.773,-0.752,1.35,0.117,-1.21,-1.52,-0.723,-0.407,-0.826,-0.184,-0.658,0.286
ATCTCTAGGTAACCAAGTTCAGTGAATGCCGAAC,0.707,1.04,0.708,0.638,0.763,1.33,0.617,0.913,0.376,0.682,3.64,3.09,0.611,1.02,1,1.86,1.98,0.882,0.575,1.36
CCTAGTGGGCCATTCAGAGGTCATTGATCATATG,2.85,4.29,6.62,3.77,0.202,3.98,2.23,3.11,0.966,2.3,4.41,4.44,1.45,0.315,4.35,4.94,2.6,4.89,0.902,2.98
CCTTACGGGTCACTGCCAGGTTATAGCATTTGGA,5.22,3.93,0.268,3.17,0.0184,4.86,4.05,4.26,1.23,2.88,3.11,3.87,0.0612,-0.48,2.07,3.53,0.376,3.87,0.61,3.8
TCTCGGAGGACACGAACGGTCAGAGCTCGACATC,0.632,0.398,0.0467,-0.277,-0.841,0.0396,0.0784,0.624,1.74,0.89,1.13,-0.161,-0.337,-0.995,-0.693,-0.215,-0.654,-0.0917,-0.739,2.1
GCATATAGGTGATACAAGGTGAAAGTCCGATTGT,1.98,0.421,-0.185,0.234,-0.213,2.26,1.73,2.17,0.808,1.33,5.22,4.28,0.633,0.787,0.568,0.71,-0.00117,1.11,0.474,0.893
TCCATTAGTTGATTAGGGCAACCGAAACAGCGGA,0.464,0.43,0.384,0.197,0.366,0.857,0.199,2.15,3.94,2.76,2.08,1.28,0.323,0.941,0.749,0.562,0.0879,0.689,0.398,1
